Test results taken from PubChem BioAssay (NCATS).
Inconclusive results are not listed. Active and inactive are the calls of the source. Unless noted, calls follow the shape of the dose curve; as a rule, active = well fitted curve in the direction sought with a large enough effect; inconclusive = small, poorly fitted or top-dose-only effect, or another doubt; inactive = no such curve, though single readings can be large; an effect the other way counts as inactive or inconclusive.

Key:
[1] = biological target: Ubiquitin carboxyl-terminal hydrolase 1 (Homo sapiens) (UniProt O94782); assay: Inhibitors of USP1/UAF1: Pilot qHTS (AID 504865); conditions: purified USP1/UAF1, Ub-rhodamine cleavage fluorescence; series mostly up to 114 µM;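 also: rhodamine fluorescence freed from ubiquitin-rhodamine substrate followed over time; top concentration of the series differs between compounds; % is scaled to controls: 0 for no effect and ±100 for the full control effect; nearly all actives have a fitted effect of over 35% in size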
Summary of the method: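 Enzyme-free wells gave the negative control, while test wells held 1nM USP1/UAF1 preincubated with compound for 15 min at room temperature. Ub-Rho at 150nM final started the reaction, and fluorescence at 480/540 nm was recorded kinetically.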

[2] = biological target: Luciferin 4-monooxygenase (Photinus pyralis) (UniProt P08659); assay: Biochemical firefly luciferase enzyme assay for NPC (AID 624030);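 also: purified P. pyralis luciferase at 10 nM with luciferin and ATP substrate; 0% = DMSO and -100% = full luciferase inhibition by PTC124 control; nearly all actives have a fitted effect of over 70% in size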; conditions: purified P. pyralis luciferase, luminescence, 5 min; series mostly up to 58.6 µM
Summary of the method: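 Purified P. pyralis luciferase at 10 nM in 50 mM Tris Acetate (final), luminescence read within 5 minutes of enzyme addition to compounds. Activity normalised to PTC124 versus DMSO; concentration-response curves classed by r2, magnitude and activity.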

[3] = S16 Schwann cell viability assay (CellTiter-Glo assay) (AID 624031); conditions: S16 rat Schwann cells viability, 24 h; series mostly up to 57.5 µM;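 also: native untransfected S16 rat Schwann cells; cellular ATP luminescence as a viability measure; plate controls were DMSO-treated cells for no effect and cell-free wells for full effect; nearly all actives have a fitted effect of over 70% in size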
Summary of the method: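 Concentration-effect curves come from CellTiter-Glo luminescence of S16 rat Schwann cells after 24 h compound exposure. Each reading was normalized to DMSO wells (0%) and wells without cells, and curves were ranked by r2 and response magnitude.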

[4] = S16 Schwann cell PMP22 intronic element firefly luciferase assay (AID 624032); conditions: S16 rat Schwann cells, PMP22 element FLuc, 24 h; series mostly up to 57.5 µM;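 also: plate controls were DMSO for no effect and PTC124 positive control mean for full effect; nearly all actives have a fitted effect of over 30% in size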
Summary of the method: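 Rat S16 Schwann cells stably carrying firefly luciferase driven by a PMP22 intronic element, in 10% FBS, treated 24 h at 37 C. ONE-Glo luminescence normalized to PTC124 control and DMSO (0%); curves classed by r2, magnitude and activity.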

[5] = S16 Schwann cell PMP22 intronic element beta-lactamase assay (AID 624044; calls by dose curve;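 also: 0% = DMSO and -100% = potassium clavulanate positive control; nearly all actives have a fitted effect of over 15% in size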); conditions: S16 rat Schwann cells, PMP22 element beta-lactamase FRET, 24 h; series mostly up to 38.3 µM
Summary of the method: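 Rat S16 Schwann cells with beta-Lac driven by a PMP22 intronic element, compound-treated 24 h at 37 °C. LiveBLAzer FRET B/G read: 460 nm normalized to potassium clavulanate vs DMSO; 535 nm FRET as viability; concentration-effect curves classified.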

[6] = tested on: 3D7; assay: qHTS profiling for inhibitors of Plasmodium falciparum proliferation (AID 504749);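 also: 0% = DMSO vehicle and full inhibition = artemisinin control; nearly all actives have a fitted effect of over 60% in size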; conditions: P. falciparum in erythrocytes, SYBR Green DNA, 72 h; series mostly up to 28.7 µM
Summary of the method: (§1)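 Readout was DNA-dye fluorescence from lysed cultures, ex 485/em 535 nm. Parasitized red cells had grown 72 h with compound; data scaled between 0.29 uM artemisinin and DMSO wells and corrected using vehicle-only plates.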

[7] = tested on: CP215; assay: as above; conditions: P. falciparum in erythrocytes, SYBR Green DNA, 72 h; series mostly up to 28.7 µM
Summary of the method: as §1

[8] = tested on: CP260; assay: as above; conditions: P. falciparum in erythrocytes, SYBR Green DNA, 72 h; series mostly up to 28.7 µM
Summary of the method: as §1

[9] = tested on: CP286; assay: as above; conditions: P. falciparum in erythrocytes, SYBR Green DNA, 72 h; series mostly up to 28.7 µM
Summary of the method: as §1

[10] = tested on: CP291; assay: as above; conditions: P. falciparum in erythrocytes, SYBR Green DNA, 72 h; series mostly up to 28.7 µM
Summary of the method: as §1

[11] = tested on: CP297; assay: as above; conditions: P. falciparum in erythrocytes, SYBR Green DNA, 72 h; series mostly up to 28.7 µM
Summary of the method: as §1

[12] = tested on: CP315; assay: as above; conditions: P. falciparum in erythrocytes, SYBR Green DNA, 72 h; series mostly up to 28.7 µM
Summary of the method: as §1

[13] = tested on: CP335; assay: as above; conditions: P. falciparum in erythrocytes, SYBR Green DNA, 72 h; series mostly up to 28.7 µM
Summary of the method: as §1

[14] = tested on: DIV14; assay: as above; conditions: P. falciparum in erythrocytes, SYBR Green DNA, 72 h; series mostly up to 28.7 µM
Summary of the method: as §1

[15] = tested on: Dd2; assay: as above; conditions: P. falciparum in erythrocytes, SYBR Green DNA, 72 h; series mostly up to 28.7 µM
Summary of the method: as §1

[16] = tested on: GB4; assay: as above; conditions: P. falciparum in erythrocytes, SYBR Green DNA, 72 h; series mostly up to 28.7 µM
Summary of the method: as §1

[17] = tested on: JCK; assay: as above; conditions: P. falciparum in erythrocytes, SYBR Green DNA, 72 h; series mostly up to 28.7 µM
Summary of the method: as §1

[18] = tested on: TAB165; assay: as above; conditions: P. falciparum in erythrocytes, SYBR Green DNA, 72 h; series mostly up to 28.7 µM
Summary of the method: as §1

[19] = tested on: ICS; assay: as above; conditions: P. falciparum in erythrocytes, SYBR Green DNA, 72 h; series mostly up to 28.7 µM
Summary of the method: as §1

[20] = qHTS Assay for Identification of Small Molecule Agonists for Hypoxia Response Element Signaling Pathway (AID 914; active = well fitted activation curve with a large enough effect in the signal ratio, with a control signal flat, not every such curve was filed as active; the % refers to the signal ratio; also: potency is read from the fitted curve at half-maximal effect; as to activation: % of control where 0% means no effect); conditions: ME-180 (cervical carcinoma) HRE-bla reporter, beta-lactamase ratio, CoCl2, 17 h; activation: active compounds read high
Summary of the method: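 Compounds in a titration series were added to ME-180 reporter cells alongside an EC50 level of CoCl2. After 17 hours, beta-lactamase activity was read as the 460nm/530nm emission ratio of CCF4, giving AC50 values.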

Chain of Ubiquitin carboxyl-terminal hydrolase 1 (Homo sapiens) (O94782 whole entry, looked up): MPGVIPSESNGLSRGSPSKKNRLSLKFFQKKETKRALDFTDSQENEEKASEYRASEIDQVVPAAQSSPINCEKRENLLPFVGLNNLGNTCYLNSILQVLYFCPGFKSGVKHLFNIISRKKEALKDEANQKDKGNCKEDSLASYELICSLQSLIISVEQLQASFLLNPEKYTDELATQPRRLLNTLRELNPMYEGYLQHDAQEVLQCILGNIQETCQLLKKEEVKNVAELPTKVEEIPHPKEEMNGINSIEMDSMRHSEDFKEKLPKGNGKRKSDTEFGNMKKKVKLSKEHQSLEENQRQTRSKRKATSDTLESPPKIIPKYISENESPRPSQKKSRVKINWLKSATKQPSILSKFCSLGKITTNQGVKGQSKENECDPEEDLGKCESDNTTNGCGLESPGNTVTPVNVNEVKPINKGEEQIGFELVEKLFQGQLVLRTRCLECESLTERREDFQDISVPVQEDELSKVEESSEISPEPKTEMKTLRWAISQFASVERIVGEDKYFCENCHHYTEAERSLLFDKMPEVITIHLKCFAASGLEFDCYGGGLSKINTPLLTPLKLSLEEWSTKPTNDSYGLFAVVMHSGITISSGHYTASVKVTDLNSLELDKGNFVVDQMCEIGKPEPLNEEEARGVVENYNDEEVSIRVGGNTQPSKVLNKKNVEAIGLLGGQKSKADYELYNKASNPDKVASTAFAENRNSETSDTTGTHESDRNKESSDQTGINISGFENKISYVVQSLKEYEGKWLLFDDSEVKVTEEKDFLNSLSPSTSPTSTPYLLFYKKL
Chain of Luciferin 4-monooxygenase (Photinus pyralis) (P08659 whole entry, looked up): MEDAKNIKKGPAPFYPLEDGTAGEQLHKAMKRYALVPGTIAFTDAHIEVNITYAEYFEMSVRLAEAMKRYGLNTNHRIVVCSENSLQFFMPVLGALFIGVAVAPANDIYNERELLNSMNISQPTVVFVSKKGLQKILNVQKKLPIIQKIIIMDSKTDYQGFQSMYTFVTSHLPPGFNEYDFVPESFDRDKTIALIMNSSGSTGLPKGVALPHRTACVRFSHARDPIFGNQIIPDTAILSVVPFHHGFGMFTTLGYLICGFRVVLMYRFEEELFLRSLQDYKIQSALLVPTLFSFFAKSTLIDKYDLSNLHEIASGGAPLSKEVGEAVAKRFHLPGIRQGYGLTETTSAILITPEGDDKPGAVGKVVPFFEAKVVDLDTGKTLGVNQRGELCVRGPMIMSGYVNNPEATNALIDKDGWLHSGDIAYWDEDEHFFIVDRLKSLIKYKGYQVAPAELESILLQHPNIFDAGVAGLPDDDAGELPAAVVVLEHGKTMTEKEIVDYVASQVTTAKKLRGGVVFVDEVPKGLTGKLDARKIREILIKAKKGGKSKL

CC1(C)[C@@H]2CC[C@]1(C)[C@@H](OC(=O)CSC#N)C2
inactive: Potency [1] | outcome [2] | Potency [3] | Potency [4] | outcome [5] | Potency [6] | Potency [7] | Potency [8] | Potency [9] | Potency [10] | Potency [11] | Potency [12] | Potency [13] | Potency [14] | Potency [15] | Potency [16] | Potency [17] | Potency [18]

COc1cccc2c1C(=O)c1c(O)c3c(c(O)c1C2=O)C[C@](O)(C(=O)CO)C[C@@H]3O[C@H]1C[C@H](N)[C@@H](O)[C@H](C)O1
inactive: Potency [1] | outcome [2] | Potency [4] | outcome [5] | Potency [6] | Potency [7] | Potency [8] | Potency [9] | Potency [10] | Potency [11] | Potency [12] | Potency [13] | Potency [14] | Potency [15] | Potency [19] | Potency [17] | Potency [18]

CC(C)(C)NC[C@@H](O)c1ccc(O)c(CO)n1
inactive: Potency [1] | outcome [2] | Potency [3] | outcome [5] | Potency [6] | Potency [7] | Potency [8] | Potency [9] | Potency [10] | Potency [11] | Potency [12] | Potency [13] | Potency [14] | Potency [15] | Potency [16] | Potency [19] | Potency [17] | Potency [18]

O=C(CSc1nc2ccccc2s1)c1sc2sc3ccccc3[n+]2c1O
inactive: activation [20] -16.9%

O=c1c(-c2cccs2)nc2cnc(Oc3ccccc3)nc2n1C1CC1
active: Potency [20] 3.16 µM

COc1ccc(CCCC(=O)O)c(C)c1
inactive: activation [20] -8.35%
